The panel holds about 79,000 compounds, 15% with a hit somewhere; the sample as a whole holds those more often. No stated cut-off is given here; in the data, active means growth inhibition above about 70%; inactive means the rest.
Key:
[1] = NCI Yeast Anticancer Drug Screen. Data for the rad50 strain (AID 155);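 further: 0% = growth of vehicle-only cultures of the same strain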; conditions: S. cerevisiae rad50 strain growth inhibition; at 50.0 µM; stronger effect = higher value
Outline: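 Inhibition values express reduced yeast growth in compound-treated cultures relative to vehicle-treated controls.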

[2] = NCI Yeast Anticancer Drug Screen. Data for the mec2-1 strain (AID 157); conditions: S. cerevisiae mec2-1 strain, at 50.0 µM, stronger effect = higher value
Outline: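 Readout is yeast growth inhibition, normalised to vehicle-treated controls, in the mec2-1 strain exposed to compound.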

[3] = NCI Yeast Anticancer Drug Screen. Data for the sgs1 mgt1 strain (AID 161);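 further: 0% = growth of cultures given vehicle only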; conditions: S. cerevisiae sgs1 mgt1 strain, at 50.0 µM, stronger effect = higher value
Outline: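 This yeast growth screen uses a strain with defined DNA-repair lesions; compound-treated growth is compared with vehicle-treated growth.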

[4] = NCI Yeast Anticancer Drug Screen. Data for the cln2 rad14 strain (AID 165);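 further: 0% = growth equal to vehicle treated cultures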; conditions: S. cerevisiae cln2 rad14 strain, at 50.0 µM, stronger effect = higher value
Outline: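 Relative to vehicle controls, growth inhibition of compound-treated cln2 rad14 yeast was recorded.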

[5] = NCI Yeast Anticancer Drug Screen. Data for the bub3 strain (AID 167); conditions: S. cerevisiae bub3 mutant strain, at 50.0 µM, stronger effect = higher value
Outline: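 Steps: expose the mutant yeast strain to compound; grow alongside vehicle-treated cultures; measure growth; express inhibition against the vehicle cultures.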

[6] = NCI Yeast Anticancer Drug Screen. Data for the mlh1 rad18 strain (AID 175); conditions: S. cerevisiae mlh1 rad18 strain growth inhibition; at 50.0 µM; stronger effect = higher value
Outline: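 Test agents were incubated with a yeast strain of defined genotype (DNA damage repair defect). Inhibition of growth was derived by comparison with vehicle-exposed cultures.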

Measured: growth inhibition

CC1C2(C)OC(=N)C(C#N)(C(c3ccco3)O2)C1(C#N)C#N (stereo not given)
inactive: [1] 6.75% | [2] 3.1% | [3] -6.55% | [4] 5.95% | [5] -9.65% | [6] -1.4%

CC(C)(C)C(N)=O
inactive: [1] 2.4% | [2] -1.25% | [3] 4.35% | [4] -3.9% | [5] -7.25% | [6] -1.25%

CC1=C(C(=O)Nc2c(C)cccc2C)C(c2ccccc2Cl)C(C(=O)Nc2c(C)cccc2C)=C(C)N1
inactive: [1] -39.4% | [2] -6.4% | [3] -27.4% | [4] -20.9% | [5] -13.8% | [6] -11.7%

COc1ccc(-c2c(N)nc(=S)[nH]c2C(=O)O)cc1
inactive: [1] -8.65% | [2] 9.85% | [3] -9.15% | [4] -21.2% | [5] 8.75% | [6] -17.7%

CN(C)CCCn1cnc2cc(Cl)c(Cl)cc21
inactive: [1] 0.2% | [2] -6.4% | [3] -21% | [4] -0.8% | [5] 9.95% | [6] -0.15%

O=C(CCN1C(=O)CC1c1ccco1)N1CCOCC1 (stereo not given)
inactive: [1] -1.55% | [2] -36.1% | [3] -10.5% | [4] 13.1% | [5] -18.2% | [6] 13.3%

N#C/C(=C\c1ccc2ccccc2c1)c1ccccc1
inactive: [1] 37.9% | [2] 14.9% | [3] 12.8% | [4] 17% | [5] 25.7% | [6] 52%

O=C(NNC(=O)c1cccc(F)c1)c1cccc(F)c1
inactive: [1] -20.6% | [2] -8.1% | [3] -13.3% | [4] 18.9% | [5] -6.4% | [6] -1.75%

CC1=C(C(=O)NCc2ccccc2)C(c2ccco2)C(C(=O)NCc2ccccc2)=C(C)N1
inactive: [1] -34.5% | [2] -20.4% | [3] -37.5% | [4] -13.3% | [5] -9.9% | [6] -21.8%

O=C1OCC/C1=C1/NC2CCCCC2NC1=O (stereo not given)
inactive: [1] -6.55% | [2] -16.1% | [3] 1.15% | [4] -24.6% | [5] -6.25% | [6] -14.1%

CCC1=CCC(P(=O)(c2ccccc2)c2ccccc2)CC1C (stereo not given)
inactive: [1] -28.8% | [2] -16.4% | [3] -0.15% | [4] 12.6% | [5] 0.15% | [6] -19.8%

CC(C)[C@@H]1CC[C@@H](C)C[C@H]1N
inactive: [1] -16.7% | [2] 7.8% | [3] -8.85% | [4] -35.5% | [5] 3.95% | [6] -11.2%

O=C(OC1CCc2ccccc2C1)c1ccc(N=Nc2ccccc2)cc1 (stereo not given)
inactive: [1] 24.5% | [2] 5.55% | [3] 20.7% | [4] -39.8% | [5] 5.95% | [6] 18.9%

O=[N+]([O-])c1ccc(C2CC(c3ccccc3)=NN2c2ccccc2)cc1 (stereo not given)
inactive: [1] 7.65% | [2] -8.85% | [3] 1.3% | [4] -8.9% | [5] 17.9% | [6] -9.05%

CCOC(CN/C(=C/c1ccc2ccccc2[n+]1C)SC)OCC
inactive: [1] -10.8% | [2] 9.15% | [3] -8.4% | [4] -12.1% | [5] -32.8% | [6] -8.2%

CCNCC(=O)Nc1ccc(C(=O)OC)cc1
inactive: [1] -8% | [2] -29.4% | [3] -9.9% | [4] -20% | [5] 1.45% | [6] -28.9%

CCCCCCC(N)=O
inactive: [1] 8.1% | [2] 2.1% | [3] -4.05% | [4] -26.9% | [5] -6.45% | [6] 9.75%

Cn1c(=O)c2c(nc(Br)n2CC(=O)c2ccc([N+](=O)[O-])cc2)n(C)c1=O
inactive: [1] 24.8% | [2] 16.1% | [3] 22.1% | [4] 18.9% | [5] 0.55% | [6] 27.4%

COc1ccc(N2C(=O)[C@@H](N=[N+]=[N-])[C@@H]2[C@H]2COC(C)(C)O2)cc1
inactive: [1] 1.95% | [2] -14.3% | [3] 1.3% | [4] 5% | [5] 3.35% | [6] 9%

O=S(Cc1ccccc1)CC(O)CO (stereo not given)
inactive: [1] -24.9% | [2] 5.95% | [3] 2.7% | [4] -41.2% | [5] 10.3% | [6] -0.85%

COC(=O)N/N=C(/c1nc2ccc([N+](=O)[O-])cc2[nH]c1=O)C(O)c1ccc(OC)c(OC)c1 (stereo not given)
inactive: [1] -3.3% | [2] 0.35% | [3] -3.05% | [4] 17.7% | [5] 26.5% | [6] 6.2%

COC(=O)c1cc2ccccc2cc1Nc1ccc2ccccc2c1
inactive: [1] 2.25% | [2] 4.7% | [3] 5.25% | [4] -10.3% | [5] -0.7% | [6] 7.3%

O=C(Oc1ccccc1)C(c1ccccc1)c1ccccc1
inactive: [1] -9.95% | [2] 0.7% | [3] 7.95% | [4] -59.7% | [5] 16.7% | [6] -10.5%

Cc1ccc(S(=O)c2cccs2)cc1 (stereo not given)
inactive: [1] 2.15% | [2] -28.1% | [3] -49% | [4] -38.9% | [5] -18% | [6] -28.8%

CN(C)C(=S)Nc1ccc(S(=O)(=O)N2CCCCC2)cc1
inactive: [1] -7.9% | [2] -28.4% | [3] -2.7% | [4] 1.15% | [5] -16.4% | [6] -7.85%

CCCCCCCCCCCCCCCCCC(=O)CC(=O)OCC
inactive: [1] -1.25% | [2] 1.15% | [3] 3.5% | [4] 17.9% | [5] -10% | [6] 4.25%

O=C(O)c1ccccc1C(NC(=O)N1C(=O)C=CC1=O)NC(=O)N1C(=O)C=CC1=O
inactive: [1] 29.2% | [2] -5.1% | [3] -2.85% | [4] 16.4% | [5] 4.8% | [6] 12.8%

O=C(NCCCn1ccnc1[N+](=O)[O-])C(=O)NCCCn1ccnc1[N+](=O)[O-]
inactive: [1] 9.3% | [2] -12.2% | [3] -19.5% | [4] -8.95% | [5] -32% | [6] -23.4%

[Br][Pt+2][Br].[NH-]c1ccc(F)cc1.[NH-]c1ccc(F)cc1
inactive: [1] 34.9% | [2] 9.2% | [3] 5.4% | [4] -8.3% | [5] -4.75% | [6] 24.9%

CCCCCCCCCCCCCCCCCC(=O)N/N=C/c1ccc(O)cc1
inactive: [1] -22.3% | [2] -12.4% | [3] -16.2% | [4] -61.2% | [5] -6.2% | [6] 1.85%

O=C(NCCCOc1ccc(Cl)c(Cl)c1)NCCc1ccc(Cl)c(Cl)c1
inactive: [1] 6.65% | [2] 4.7% | [3] -3.95% | [4] -8.9% | [5] 0.95% | [6] 15.4%

O=c1cc(CO)oc2c3c(cc(O)c12)OCC(COC1OC(CO)C(O)C(O)C1O)=CC3 (stereo not given)
inactive: [1] -1.25% | [2] -8.75% | [3] -1.75% | [4] -13.9% | [5] -0.55% | [6] -0.9%

Cc1cc(Cl)c(O)c(C2(C(O)c3ccc(O)cc3)NC(=S)NC2=O)c1 (stereo not given)
inactive: [1] -20.4% | [2] -17.1% | [3] -25.6% | [4] -6.5% | [5] 4.95% | [6] -6.75%

O=C(O)c1cc2oc3ccccc3c2cc1O
inactive: [1] 2.4% | [2] -7.5% | [3] 18.6% | [4] 4.4% | [5] 2.4% | [6] 23.3%

C[CH2][Sn]([CH2]C)([O]P(=O)(C[Si](C)(C)C)c1ccccc1)[O]P(=O)(C[Si](C)(C)C)c1ccccc1 (stereo not given)
inactive: [1] 0% | [2] 8.7% | [3] 4.2% | [4] 24% | [5] 53.2% | [6] 17.2%

COC(=O)/C=C(\C(=O)OC)c1cc(C)c2cc(C(C)C)ccc(C)c1-2
inactive: [1] 4.25% | [2] -22.2% | [3] 13% | [4] 13.8% | [5] -7.5% | [6] 17.9%

Cn1c(=O)n(C2(C)CSC2)c2ccccc21
inactive: [1] -27.2% | [2] -14.6% | [3] -46.1% | [4] -3.95% | [5] -3.35% | [6] -33.9%

COc1cc2c(cc1C/C=C/c1ccccc1)OCO2
inactive: [1] -11.4% | [2] -15.9% | [3] -0.9% | [4] -9.5% | [5] 17.1% | [6] -6.4%

N#CC(C(=N/NC(N)=S)/C(=N/NC(N)=S)C(C#N)c1ccc(Cl)cc1)c1ccc(Cl)cc1 (stereo not given)
inactive: [1] -16.9% | [2] -19.8% | [3] -23.9% | [4] -6.85% | [5] -4.95% | [6] -13.1%

Nc1cc2cn[nH]c2cc1N
inactive: [1] -10.6% | [2] 4.75% | [3] 4.4% | [4] -8.75% | [5] 9.3% | [6] 25.6%
